# An excerpt weighted towards active compounds, which were near 1% of everything screened.
# RN4220 kill – growth inhibition of S. aureus RN4220, primary screen, OD600. 16 h. inhibition, % (test concentration not listed). hit rate 0.33% among 330,000; in the data active = inhibition above about 85%;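 note: plate controls were untreated cells for no effect and reference antibiotic for full effect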
# PriA SSB inh – inhibitors of Klebsiella pneumoniae PriA binding to SSB C-terminal tail, primary screen, biochemical, AlphaScreen; PriA–SSB C-terminal tail interaction (Klebsiella pneumoniae); AlphaScreen SSBct-PriA binding, biotinylated peptide; inhibition, % at 33 µM; hit rate 0.6% among 430,000; AID 1272365, 2023; in the data active = inhibition mostly above about 37%, no sharp cut-off; inactive = mostly below about 20%;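 note: plate controls were negative control peptide for no effect and reference peptide for full effect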
# ugtP null kill – growth inhibition of ugtP-null S. aureus, primary screen, RN4220 ugtP deletion, OD600. 16 h. growth inhibition, % (no concentration beside the values). hit rate 0.54% among 330,000; in the data active = growth inhibition above about 68%;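 note: plate controls were untreated wells for no effect and antibiotic for full effect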
# Numbers without * were called inactive; i = inactive; / = no result shown; ! = not confirmed by another sample.
SMILES,RN4220 kill,PriA SSB inh,ugtP null kill
CCOC(=O)c1ccc(NC(=O)CC2S\C(=N/N=C\C=C\c3ccccc3)NC2=O)cc1 (stereo not drawn),/,-5,/
COc1ccc(OC)c(Nc2nc(CC(N)=O)cs2)c1,/,-10,/
Cc1nn(C)c(C)c1NC(=O)Nc1cccc(C(F)(F)F)c1,5,1,-5
Clc1ccccc1CN1CCC(Cc2ccccc2)CC1,-8,-19,21
COc1ccc(NC(=O)CSc2nccn2-c2ccccc2)c(OC)c1,3,28,5
N#CC(=NNc1ccc(Cl)cc1)C(N)=S,81,13,88*
O=C(CSC1CCCC1)N(Cc1ccsc1)Cc1ccco1,/,-18,/
Cc1cc(C)c(S(=O)(=O)NCCc2ccc3c(c2)CCCN3C)cc1C,/,40*,/
Cc1ccc2[nH]c3c(=O)n(CCC(=O)O)cnc3c2c1,/,-10,/
CCOc1ccc(NC(=O)N2CCN(c3ccc(C)nn3)CC2)cc1,/,-8,/
Nc1ccc(Nc2ccccc2)c(Cl)c1,3,52*,-2
COC(=O)c1sccc1S(=O)(=O)NCC1(Sc2ccccc2)CCOCC1,/,7,/
COc1ccc(NS(=O)(=O)c2cc3c4c(c2)CC(=O)N4CCC3)c([N+](=O)[O-])c1,/,27,/
FC(F)Oc1ccc(NC(=S)NCc2ccccc2)cc1,3,0,7
CN(C)c1ccc(N=Nc2cccc(F)c2)cc1,-2,32,9
CN(C)CCN(C(=O)c1ccc([N+](=O)[O-])s1)c1nc2cc3c(cc2s1)OCO3,/,-4,/
Cc1ccc(C(=O)NCCn2cc(SC(=N)N)c3ccccc32)cc1,/,39*,/
O=C(NCc1ccccc1)C(=O)NCC(c1ccsc1)N1CCOCC1 (stereo not drawn),/,-5,/
O=C(NC(=S)Nc1ccc(Cl)cc1)c1ccccc1,4,3,24
CCCN1CCCc2cc(CCNC(=O)CC(C)C)ccc21,/,55,/
CC(C)Cc1nc(N2CCCCC2)c(C#N)c2c1CCC2,2,-23,86*
CC1CCN(C2=C(NS(=O)(=O)c3ccc(Cl)cc3)C(=O)c3ccccc3C2=O)CC1,3,-12,-29
CCCN1CCCc2cc(CCNC(=O)COc3ccccc3)ccc21,/,95*,/
O=[N+]([O-])c1ccccc1C=NN1CCN(c2ccccc2)CC1,6,32,6
O=C(Oc1ccc(Cl)c2cccnc12)N1CCOCC1,7,-5,-5
SMILES,RN4220 kill,PriA SSB inh,ugtP null kill
c1ccc(-c2nnc(SCC3CCCCO3)nc2-c2ccccc2)cc1 (stereo not drawn),3,-6,94*
Cc1ccc(-c2ccc(=O)n(CCCC(=O)Nc3ccccc3C(N)=O)n2)cc1,/,-6,/
O=C(Nc1cccc(Cl)c1)c1oc2ccccc2c1NC(=O)c1cccc2ccccc12,/,-14,/
CSc1ccc(CN(C)CC(=O)Nc2ccc(C)cc2Br)cc1,8,1,90*
Cc1ccc(-n2sc3ccccc3c2=O)cc1,100*,10,100*
O=C(Nc1nnc(-c2cccs2)o1)C1CC(=O)N(c2ccc(F)cc2)C1 (stereo not drawn),/,27*!,/
COC(CNS(=O)(=O)c1c(C)noc1C)c1ccc(Cl)s1 (stereo not drawn),/,-8,/
O=C(NCC1CCN(C(=O)c2ccoc2)CC1)C(=O)Nc1ccc(OC(F)(F)F)cc1,/,-1,/
Nn1c(-c2ccccn2)n[nH]c1=S,/,83*,/
COc1ccccc1NC(=O)CSc1nnc(-c2ccccn2)n1Cc1ccco1,0,63*,-5
Cc1ccc(CON=CC2=C(Cl)c3ccccc3CC2)cc1,-6,-32,95*
COc1ccc(-n2ccnc2SCC(=O)Nc2cccc3ccccc23)cc1,/,58*,/
CCC1Sc2ccc(S(=O)(=O)Nc3ccc(OC)cc3)cc2NC1=O (stereo not drawn),96*,8,93*
CCn1c(SCC(=O)N/N=C/c2ccccc2OCC(=O)O)nnc1-c1ccc(Cl)cc1,/,i,/
COc1ccc2nc(Nc3ccc4nc(C)sc4c3)sc2c1,/,16,/
Cc1cccc(N2CCN(S(=O)(=O)c3cccc4nonc34)CC2)c1C,11,39*,40
